Assay outcomes as filed in PubChem.
MCL1 BIM primary = inhibitors of human MCL1 binding to BIM-BH3 peptide; inhibition, % at 10.9 µM; 0.68% of 320,000 active; GST-MCL1 / FITC-Bim-BH3 fluorescence polarization; Q07820; AID 2057;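 active means inhibition above the mean inhibition of all tested compounds plus 3 SD, set per campaign, cut at about 40% in these data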;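 further: 0% = DMSO wells and 100% = unlabeled Bim-BH3 peptide control; higher means more loss of mP so more displacement of Bim peptide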
Mcl1-Bid inh = disrupts binding of human Mcl-1 to Bid peptide | Q07820 | TR-FRET Mcl-1/Bid-Dy647 peptide binding, 1536-well | inhibition, % at 21.7 µM | 0.97% of 220,000 active;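 active means compounds that cut the binding signal by more than half at the single screening dose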;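 further: His-tagged Mcl-1 with europium anti-His antibody binding Bid BH3 peptide; 0% = Mcl-1 plus peptide wells and 100% = peptide-only wells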
Bcl-xL primary = inhibitors of human Bcl-xL | Q07817 | inhibition, % at 10.9 µM | GST-Bcl-xL / FITC-Bim BH3 peptide fluorescence polarization | 0.7% of 320,000 active | AID 2129;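 active means inhibition above the mean of all tested compounds plus 3 SD, cutoff set per campaign, cut at about 30% in these data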;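 further: 0% = DMSO wells and 100% = unlabeled Bim-BH3 peptide competitor; inhibitors lower millipolarization by displacing the labeled peptide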
Target sequence (Q07817 whole entry, looked up): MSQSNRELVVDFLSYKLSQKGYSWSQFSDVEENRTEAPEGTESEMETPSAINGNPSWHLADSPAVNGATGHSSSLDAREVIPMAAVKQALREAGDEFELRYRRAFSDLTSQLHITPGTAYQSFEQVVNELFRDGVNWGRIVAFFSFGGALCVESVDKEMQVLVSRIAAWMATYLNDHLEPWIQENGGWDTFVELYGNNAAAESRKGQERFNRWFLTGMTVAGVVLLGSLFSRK
GLD-1 RNA inh = GLD-1-TGE RNA interaction inhibition (C. elegans) | 0.44% of 320,000 active | purified GLD-1 + fluorescein TGE RNA, fluorescence polarization | Q17339 | inhibition, % at 5.96 µM;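 active means percent inhibition above a per-plate cutoff, the plate mean of test compounds plus 3 SD, cut at about 30% in these data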;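 further: 0% = DMSO wells with GLD-1 and probe and 100% = wells lacking GLD-1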
Bim-Mcl-1 = inhibitors of Bim-Mcl-1 interaction, human; Bead-based flow cytometry, Bim peptide-Mcl-1 binding; inhibition, % at 10 µM; 0.1% of 190,000 active; AID 1009; in the data active means inhibition above about 40%;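 further: 0% = no compound tracer wells and 100% = peptide blocker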
Mcl1 Noxa PPI = disrupts binding of human Mcl-1 to Noxa peptide; 1.5% of 220,000 active; TR-FRET Mcl-1/Noxa peptide binding, 2 h; Q07820; inhibition, % at 21.7 µM; AID 1022;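 active means compounds that cut the protein-peptide binding signal by more than 50% relative to plate controls in a single-dose test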;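 further: His-tagged Mcl-1 with rhodamine Noxa BH3 peptide and terbium anti-His antibody; 0% = Mcl-1 plus Noxa peptide wells and 100% = peptide-only wells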
* hit, by the source's call. Rows were chosen to be rich in hits. Some 2.3% of all compounds tested hit in one or more screens of this group.

`COc1ccc2nc3cccc(OC)c3nc2c1` gave MCL1 BIM primary 33, Mcl1-Bid inh -35, Bcl-xL primary 46*, GLD-1 RNA inh 24, Bim-Mcl-1 2 and Mcl1 Noxa PPI 22.
Screening CC(C(=O)N1CCCC1)N(C)CC(=O)Nc1cccc(F)c1 (centres undefined) returned MCL1 BIM primary -1, Bcl-xL primary -4 and GLD-1 RNA inh 8.
For CCSc1ncc(/C=N/Nc2ccccc2)n1C the results were MCL1 BIM primary 0, Mcl1-Bid inh 7, Bcl-xL primary 3, GLD-1 RNA inh -5, Bim-Mcl-1 -1 and Mcl1 Noxa PPI 15.
Screening Cn1c(=O)c2[nH]c(CN(Cc3ccccc3)Cc3ccccc3)nc2n(C)c1=O returned MCL1 BIM primary -2, Mcl1-Bid inh -7, Bcl-xL primary -4, GLD-1 RNA inh 34*, Bim-Mcl-1 2 and Mcl1 Noxa PPI -18.
Cc1c(C(=O)N(C)CCCCN2CCOCC2)oc2c(F)cccc12 was read as MCL1 BIM primary -1, Bcl-xL primary -1 and GLD-1 RNA inh -1.
O=C(O)C1CC(O)CN1c1nc(Cl)ccc1[N+](=O)[O-] (centres undefined) was read as MCL1 BIM primary 30, Mcl1-Bid inh -18, Bcl-xL primary 37*, GLD-1 RNA inh 25, Bim-Mcl-1 -1 and Mcl1 Noxa PPI 29.
O=C1NC(=O)/C(=C/c2ccc(-c3cc(C(=O)O)ccc3Cl)o2)S1 was read as MCL1 BIM primary 42*, Bcl-xL primary 21 and GLD-1 RNA inh 3.
O=C(N/N=C/c1ccncc1)c1ccc(-n2cccc2)cc1 was read as MCL1 BIM primary 11, Mcl1-Bid inh -11, Bcl-xL primary 8, GLD-1 RNA inh 3, Bim-Mcl-1 -2 and Mcl1 Noxa PPI 59*.
For CC1=C(C(=O)OCc2ccccc2)C(c2ccccc2[N+](=O)[O-])NC(=O)N1C (centres undefined) the results were MCL1 BIM primary 19, Bcl-xL primary 12 and GLD-1 RNA inh 10.
For CC1CCCCN1CCNC(=O)c1cc2c(=O)n(C)c3ccccc3c2n1C (centres undefined) the results were MCL1 BIM primary 29, Mcl1-Bid inh -8, Bcl-xL primary 34*, GLD-1 RNA inh -50, Bim-Mcl-1 -2 and Mcl1 Noxa PPI 26.
`CC12CCC(C(=O)Nc3ccccc3-n3cccc3)(CC1=O)C2(C)C` (centres undefined) gave MCL1 BIM primary 7, Mcl1-Bid inh 76*, Bcl-xL primary 6, GLD-1 RNA inh -2, Bim-Mcl-1 -3 and Mcl1 Noxa PPI -2.
`CCCCCn1c(C)c2c(OCC)cccc(=O)c2c1C` gave MCL1 BIM primary 10, Mcl1-Bid inh -96, Bcl-xL primary 8, GLD-1 RNA inh 4 and Mcl1 Noxa PPI 12.
`CCOC(=O)N(C)S(=O)(=O)c1ccccc1[N+](=O)[O-]` gave MCL1 BIM primary 4, Mcl1-Bid inh -27, Bcl-xL primary 5, GLD-1 RNA inh 5, Bim-Mcl-1 0 and Mcl1 Noxa PPI -23.
Screening O=C(O)c1cccc(N2C(=O)/C(=C/c3ccc(SCc4ccc(Cl)cc4)o3)SC2=S)c1 returned Mcl1-Bid inh 84*, Bim-Mcl-1 11 and Mcl1 Noxa PPI 89*.
For Cc1cc(C(=O)C(C)OC(=O)c2ccc(NC(=O)CC#N)cc2)c(C)n1-c1ccccc1 (centres undefined) the results were MCL1 BIM primary -31, Bcl-xL primary -15 and GLD-1 RNA inh -29.
`O=C(NCC1CCCO1)c1cn(Cc2ccccc2)nc1-c1ccc(Cl)cc1` (centres undefined) gave MCL1 BIM primary 0, Bcl-xL primary 2 and GLD-1 RNA inh 4.
O=C(c1cnn2c(C(F)(F)F)cc(-c3cccs3)nc12)N1CCOCC1 was read as MCL1 BIM primary 0, Mcl1-Bid inh 69*, Bcl-xL primary -3, GLD-1 RNA inh 2, Bim-Mcl-1 0 and Mcl1 Noxa PPI 10.
`CC(C)[n+]1ccn(C2=C([O-])c3ccccc3C(=O)/C2=N\S(=O)(=O)c2ccccc2)c1` gave MCL1 BIM primary 5, Mcl1-Bid inh 84*, Bcl-xL primary 4, GLD-1 RNA inh 4 and Mcl1 Noxa PPI -1.
